This note sets out measurements from PubChem BioAssay (Tox21).

Records with an inconclusive call do not appear. A call without a number means that no potency is given here. Activity calls are given as the source filed them. Unless noted, the call rests on the fitted dose curve; in most records, active means well fitted curve in the direction sought with a large enough effect in the repeat runs; inconclusive means weak or mixed curves; inactive means no such curve, though single readings can be large; an effect the other way counts as inactive or inconclusive.

The first assay is described as follows: qHTS assay to identify small molecule agonists of the progesterone receptor (PR) signaling pathway - cell viability counter screen (AID 1346799; calls by dose curve; further: nearly all actives have a fitted effect of over 45% in size; further: potency means the concentration at half of the fitted maximal effect). The following applies: PR-UAS-bla HEK293T viability, CellTiter-Glo luminescence, 16 h; series mostly up to 92.4 µM. The procedure, abridged:
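PR-UAS-bla HEK293T cells, 3,000 per well in medium with 2% charcoal-stripped FBS, were preincubated 6 hr at 37C, then exposed to compounds for 16 hr; viability was read as CellTiter-Glo luminescence after 30 min at room temperature.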
For orientation: Quantitative high-throughput screening tests each substance at several concentrations.
In the case of `C[C@@H]1C[C@H]2[C@@H]3CCC4=CC(=O)C=C[C@]4(C)[C@@]3(F)[C@@H](O)C[C@]2(C)[C@@]1(O)C(=O)COP(=O)(O)O`, the Potency result is “inactive”.
Same read-out and setting: the entry for `O=C(O)CN1C(=O)c2cccc3cccc(c23)C1=O` is “inactive”.
The same measure, in the same setting: with `CCOC(=O)c1c(N)sc2c1CCN(Cc1ccccc1)C2` the entry was “inactive”; with `CC(=O)OCC(C)C`, “inactive”; with `CCCCCCCCCCCSCC(=O)O`, 21.7 µM (active).
Still for that read-out and setting: the entry for `Nc1nc(-c2ccc([N+](=O)[O-])cc2)cs1` is “inactive”.
As to `COc1cc(NC(C)CCCN)c2ncccc2c1` (centres undefined), the Potency entry is “inactive”.
The same measure, in the same setting: with `CC(C)OC(=O)c1ccccc1C(=O)OC(C)C` the figure was 43.3 µM (active); with `Cc1ccccc1S(N)(=O)=O`, “inactive”; with `COc1cc(NCc2ccc3nc(N)nc(N)c3c2C)cc(OC)c1OC`, “inactive”.
Still for that read-out and setting: with `O=C1OC(=O)c2c(Br)c(Br)c(Br)c(Br)c21` the entry was “inactive”.
On the same count and under the same terms, the entry for `Cc1ccc2c(c1[N+](=O)[O-])C(=O)c1ccccc1C2=O` is “inactive”; for `O=c1[nH]c2cc(C(F)(F)F)c(N3CCOCC3)cc2n(CP(=O)(O)O)c1=O` it is “inactive”.
On to `COc1ccc(N)c([N+](=O)[O-])c1`, for which the Potency result was “inactive”.
Same read-out and setting: with `C1=CCC2CC=CC2C1` (centres undefined) the entry was “inactive”.
The same measure, in the same setting: the figure for `CN1CCCN(C(c2ccccc2)c2ccc(Cl)cc2)CC1` (centres undefined) is 13.3 µM (active).
With `CC(CN(CCN(CC(C)OCCO)CC(C)OCCO)CC(C)OCCO)OCCO` (centres undefined), the Potency entry is “inactive”.

A short description of the next assay: qHTS assay to identify small molecule antagonists of the TGF-beta/Smad signaling pathway - cell viability counter screen (AID 1346824). Further: nearly all actives have a fitted effect of over 50% in size. The following applies: SBE-bla HEK293T viability, CellTiter-Glo luminescence; series mostly up to 76.8 µM. The procedure, abridged:
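SBE-bla HEK 293T cells were plated overnight at 37 C, then given compounds in DMSO plus TGF-beta1 (added as 0.25 ng/mL solution) for 5 hr. After the bla read, CellTiter-Glo was added to the same wells and luminescence read after 30 min at room temperature.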
For the compound `CCN(CC)C(=O)/C(C#N)=C/c1cc(O)c(O)c([N+](=O)[O-])c1`, the compound was called inactive.
Still for that read-out and setting: with `C[C@@H]1C[C@H]2[C@@H]3CCC4=CC(=O)C=C[C@]4(C)[C@@]3(F)[C@@H](O)C[C@]2(C)[C@@]1(O)C(=O)COP(=O)(O)O` the entry was “inactive”; with `CC[C@@H](CO)NCCN[C@@H](CC)CO`, “inactive”.
Consider `CCOC(=O)c1ccc(NC(=O)CN2CCCCC2)cc1`, for which the call was inactive.
On the same count and under the same terms, the entry for `CC(=O)OCC(C)C` is “inactive”; for `Cc1cn([C@H]2C[C@H](F)[C@@H](CO)O2)c(=O)[nH]c1=O` it is “inactive”.
The same measure, in the same setting: the entry for `COC(=O)Nc1nc2ccc(C(=O)C3CC3)cc2[nH]1` is “inactive”; for `CCCCCCCCCCCSCC(=O)O` it is “inactive”.
With `Nc1nc(-c2ccc([N+](=O)[O-])cc2)cs1`, the outcome was inactive.
Consider `COc1cc(NC(C)CCCN)c2ncccc2c1` (centres undefined), for which the compound was called inactive.
Still for that read-out and setting: the entry for `CC(C)OC(=O)c1ccccc1C(=O)OC(C)C` is “inactive”; for `Cc1ccccc1S(N)(=O)=O` it is “inactive”.
The same measure, in the same setting: with `COC1CCC=CO1` (centres undefined) the entry was “inactive”; with `O=C1NC(=O)c2cccc3cccc1c23`, “inactive”.
Turning to `c1ccc2sc(SSc3nc4ccccc4s3)nc2c1`, the viability change, negative = cytotoxic was 3.02% [at 15.8 µM] (inactive).
Turning to `NC(=O)c1ccccc1[N+](=O)[O-]`, the compound was called inactive.
On the same count and under the same terms, the entry for `CC[C@H]1OC(=O)[C@H](C)[C@@H](O[C@H]2C[C@@](C)(OC)[C@@H](O)[C@H](C)O2)[C@H](C)[C@@H](O[C@@H]2O[C@H](C)C[C@H](N(C)C)[C@H]2O)[C@](C)(O)C[C@@H](C)CN(C)[C@H](C)[C@@H](O)[C@]1(C)O` is “inactive”; for `Cc1ccc(Nc2c(F)cccc2Cl)c(CC(=O)O)c1` it is “inactive”; for `c1ccc(CCCc2ccncc2)cc1` it is “inactive”.
On to `CC(C)c1ccc(C(=O)N=C(N)N)cc1S(C)(=O)=O`, for which the outcome was inactive.
For the compound `O=c1[nH]c2cc(C(F)(F)F)c(N3CCOCC3)cc2n(CP(=O)(O)O)c1=O`, the outcome was inactive.
Same read-out and setting: with `Cc1ccc2c(c1)CCCN2` the entry was “inactive”; with `COc1ccc(N)c([N+](=O)[O-])c1`, “inactive”.
The same measure, in the same setting: with `C1CCCCC1` the entry was “inactive”; with `CN1CCCN(C(c2ccccc2)c2ccc(Cl)cc2)CC1` (centres undefined), “inactive”; with `CC(CN(CCN(CC(C)OCCO)CC(C)OCCO)CC(C)OCCO)OCCO` (centres undefined), “inactive”.

Another assay can be described thus: qHTS assay to identify small molecule agonists of the TGF-beta/Smad signaling pathway - cell viability counter screen (AID 1346829). Further: top concentration of the series differs between compounds; nearly all actives have a fitted effect of over 45% in size. Conditions: SBE-bla HEK293T viability, CellTiter-Glo luminescence, 5 h; series mostly up to 76.8 µM. In a few lines:
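CellTiter-Glo luminescence readout; SBE-bla HEK 293T cells, overnight plating, compound 5 hr at 37 C/5% CO2, then bla substrate 2 hr RT, then CellTiter-Glo 30 min RT.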
Turning to `CCN(CC)C(=O)/C(C#N)=C/c1cc(O)c(O)c([N+](=O)[O-])c1`, the Potency result is “inactive”.
For `C[C@@H]1C[C@H]2[C@@H]3CCC4=CC(=O)C=C[C@]4(C)[C@@]3(F)[C@@H](O)C[C@]2(C)[C@@]1(O)C(=O)COP(=O)(O)O`, the Potency result is “inactive”.
For the compound `O=C(O)CN1C(=O)c2cccc3cccc(c23)C1=O`, the Potency result was “inactive”.
Still for that read-out and setting: the entry for `CCOC(=O)c1c(N)sc2c1CCN(Cc1ccccc1)C2` is “inactive”; for `CC[C@@H](CO)NCCN[C@@H](CC)CO` it is “inactive”; for `CCOC(=O)c1ccc(NC(=O)CN2CCCCC2)cc1` it is “inactive”.
Same read-out and setting: with `CC(=O)OCC(C)C` the entry was “inactive”; with `O=S(=O)(O)CO`, “inactive”; with `COC(=O)Nc1nc2ccc(C(=O)C3CC3)cc2[nH]1`, “inactive”.
On the same count and under the same terms, with `CC(C)C(O)C(C)(C)CO` (centres undefined) the entry was “inactive”.
For `Nc1nc(-c2ccc([N+](=O)[O-])cc2)cs1`, the Potency result is “inactive”.
The same measure, in the same setting: with `COc1cc(NC(C)CCCN)c2ncccc2c1` (centres undefined) the entry was “inactive”; with `CC(C)OC(=O)c1ccccc1C(=O)OC(C)C`, “inactive”; with `Cc1ccccc1S(N)(=O)=O`, “inactive”.
The same measure, in the same setting: the entry for `COc1cc(S(=O)(=O)Nc2ccccc2)c(OC)cc1N` is “inactive”.
Regarding `COC1CCC=CO1` (centres undefined), the Potency result is “inactive”.
`c1ccc2sc(SSc3nc4ccccc4s3)nc2c1`: the activity change, negative = cytotoxicity was 25.5% [at 15.8 µM] (inactive).
Regarding `NC(=O)c1ccccc1[N+](=O)[O-]`, the Potency entry was “inactive”.
Still for that read-out and setting: the entry for `O=C1OC(=O)c2c(Br)c(Br)c(Br)c(Br)c21` is “inactive”; for `CCCCCC` it is “inactive”.
Same read-out and setting: the entry for `CC[C@H]1OC(=O)[C@H](C)[C@@H](O[C@H]2C[C@@](C)(OC)[C@@H](O)[C@H](C)O2)[C@H](C)[C@@H](O[C@@H]2O[C@H](C)C[C@H](N(C)C)[C@H]2O)[C@](C)(O)C[C@@H](C)CN(C)[C@H](C)[C@@H](O)[C@]1(C)O` is “inactive”; for `Cc1ccc(Nc2c(F)cccc2Cl)c(CC(=O)O)c1` it is “inactive”.
Still for that read-out and setting: the entry for `c1ccc(CCCc2ccncc2)cc1` is “inactive”; for `CC(C)c1ccc(C(=O)N=C(N)N)cc1S(C)(=O)=O` it is “inactive”; for `COC(=O)C1=C(C)NC(C)=C(C(=O)OC(C)(C)CN(C)CCC(c2ccccc2)c2ccccc2)C1c1cccc([N+](=O)[O-])c1` (centres undefined) it is “inactive”.
Turning to `O=c1[nH]c2cc(C(F)(F)F)c(N3CCOCC3)cc2n(CP(=O)(O)O)c1=O`, the Potency entry was “inactive”.
Same read-out and setting: the entry for `Cc1ccc2c(c1)CCCN2` is “inactive”.
With `COc1ccc(N)c([N+](=O)[O-])c1`, the Potency result was “inactive”.
Regarding `C1CCCCC1`, the Potency result was “inactive”.
On the same count and under the same terms, with `C1=CCC2CC=CC2C1` (centres undefined) the entry was “inactive”.
On the same count and under the same terms, the entry for `CN1CCCN(C(c2ccccc2)c2ccc(Cl)cc2)CC1` (centres undefined) is “inactive”.
